# According to PubChem BioAssay (NCATS):
# Values joined by “and” are separate entries in the source; they are usually repeats but may differ in a detail not shown here. Equal values may be shown once. Inconclusive results are not listed. Some structures have more than one record in an assay (separate samples or runs), and their calls can disagree. Active and inactive are the calls of the source. Calls come from the whole dose curve; as a rule, active = well fitted inhibition curve with a large enough effect; inconclusive = small, poorly fitted or top-dose-only effect; inactive = no such curve, though single readings can be large or run the other way.
# Molecular target: Cytochrome P450 2C9 (Homo sapiens) (UniProt P11712)
# Test: qHTS Assay for Inhibitors and Substrates of Cytochrome P450 2C9 (AID 883); note: nearly all actives have a fitted effect of over 60% in size
# Conditions: recombinant CYP2C9, luciferin-H luminescence, 60 min; series mostly up to 57.1 µM; activity change, negative = inhibition: at the top concentration
# Procedure: NIH Molecular Libraries Screening Centers Network [MLSCN] NIH Chemical Genomics Center [NCGC] MLSCN Grant: None NCGC Assay Overview: The P450 gene superfamily is involved in the metabolism and clearance of xenobiotics. This assay used human CYP2C9 to measure the hydroxylation of deoxyluciferin (Luciferin-H; P450 Glo-Buffer) to luciferin. The luciferin is then measured by luminescence after the addition of a luciferase detection reagent. Luciferin-H concentration in the assay was equal to its Michaelis constant KM for CYP2C9. Inhibitors and some substrates limit the production of luciferin, and decrease measured luminescence.
# NCGC Assay Protocol Summary: Two uL of enzyme and substrate mix (final concentrations: 10nM CYP2C9, 100uM Luciferin-H, 25mM KPO4) were dispensed into a white, solid bottom 1536-well microtiter plate. 23nL of compound was transferred by a pin tool. The plate was incubated at 37C for 10 min. Two uL of an NADPH regeneration solution (Promega supplied reagent) was dispensed and the reaction was allowed to continue for 60 min at 37C. Then the reaction was stopped by reconstituted P450 Glo-Buffer. After another 20 min of incubation the plate was read on the ViewLux (Perkin Elmer) at 60 sec exposure and 2x2 binning. This protocol was carried out with Promega-Glo reagents and further information can be found at http://www.promega.com/tbs/tb325/tb325.pdf. Data were normalized to the to AC100 inhibition (57uM sulphaphenazole). Keywords: P450, CYP2C9, Luciferase, MLSMR, MLSCN, NIH Roadmap, qHTS, NCGC
# % is set by controls: 0 for no effect and ±100 for the full control effect; potency is the fitted concentration of half-maximal effect.
# Sequence of Cytochrome P450 2C9 (Homo sapiens) (P11712 whole entry, looked up): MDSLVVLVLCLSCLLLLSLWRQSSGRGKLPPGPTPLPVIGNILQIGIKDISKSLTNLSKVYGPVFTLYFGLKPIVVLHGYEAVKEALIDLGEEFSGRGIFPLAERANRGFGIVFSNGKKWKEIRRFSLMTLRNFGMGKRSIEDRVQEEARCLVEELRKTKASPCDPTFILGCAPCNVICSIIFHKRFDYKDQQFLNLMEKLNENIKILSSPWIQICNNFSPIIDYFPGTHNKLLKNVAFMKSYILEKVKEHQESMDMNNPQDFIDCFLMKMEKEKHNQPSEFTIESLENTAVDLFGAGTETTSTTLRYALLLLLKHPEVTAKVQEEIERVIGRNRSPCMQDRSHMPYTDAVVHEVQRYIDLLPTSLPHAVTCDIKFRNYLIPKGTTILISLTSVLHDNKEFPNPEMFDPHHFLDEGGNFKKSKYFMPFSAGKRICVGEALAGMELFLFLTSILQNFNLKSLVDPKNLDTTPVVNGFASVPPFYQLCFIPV
SMILES,Potency,"activity change, negative = inhibition"
O=c1cc(-c2ccccc2)oc2cc(O)c(O)c(O)c12,5.01 µM (active),–
O=c1c(O)c(-c2ccc(O)cc2)oc2cc(O)cc(O)c12,15.8 µM (active),–
CCN(CC)C(=O)c1ccc(O)c(OC)c1,–,27.1% (inactive)
c1cc(-c2sc(-c3ccncc3)c(-c3ccncc3)c2-c2ccncc2)ccn1,2 µM (active),–
CCCNC(=O)NS(=O)(=O)c1ccc(Cl)cc1,–,-12.6% (inactive)
O=c1c(-c2ccc(O)cc2)coc2cc(O)ccc12,inactive and 6.31 µM (active),–
C[N+](C)(C)CCCCCC[N+](C)(C)C,–,38.7% (inactive)
COc1ccc(-c2coc3cc(O)ccc3c2=O)cc1,–,38.7% (inactive)
COc1ccc(-c2coc3cc(O)cc(O)c3c2=O)cc1,–,-43.7% (inactive)
CC(C)OC(=O)C(C)(C)Oc1ccc(C(=O)c2ccc(Cl)cc2)cc1,5.01 µM (active),–
CC(=O)c1ccc(S(=O)(=O)NC(=O)NC2CCCCC2)cc1,–,-21.5% (inactive)
O=c1cc(-c2ccc(O)cc2)oc2cc(O)cc(O)c12,–,110% (inactive)
CS(=O)c1ccc(-c2nc(-c3ccc(F)cc3)c(-c3ccncc3)[nH]2)cc1 (stereo not given),2 µM (active),–
CC(=O)CCCCn1c(=O)c2c(ncn2C)n(C)c1=O,–,2.07% (inactive)
CCCCCCCCCCCC1=C(O)C(=O)C=C(O)C1=O,25.1 µM (active),–
